From PubChem BioAssay (NCI)
The panel holds about 83,000 compounds, 20% with a hit somewhere; the sample as a whole holds those more often.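 The test compound was applied at a single concentration to cells in 96-well plates for 48 hours, and percent growth was recorded.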 Active and inactive are the calls of the source. How the source made its calls: active means growth percent below 10; inactive means the rest.

Columns and labels:
Assay in all cases: NCI-60 one-dose screen, 48 h (100 = growth as untreated, 0 = no growth, -100 = all killed)
Conditions in all cases: 10 µM unless noted
NCI-H23 lung = test system: NCI-H23 lung
NCI-H226 lung = test system: NCI-H226 lung
NCI-H322M lung = test system: NCI-H322M lung
HOP-62 NSCLC = test system: HOP-62 NSCLC
NCI-H460 lung = test system: NCI-H460 lung
HOP-92 NSCLC = test system: HOP-92 NSCLC
NCI-H522 lung = test system: NCI-H522 lung
A549/ATCC NSCLC = test system: A549/ATCC NSCLC
786-0 renal = test system: 786-0 renal
COLO 205 colon = test system: COLO 205 colon

Measured: growth

Cc1ccc(N2CCN(C(=S)c3cccs3)CC2)cc1
inactive: NCI-H23 lung 104% | NCI-H226 lung 94.9% | NCI-H322M lung 107% | HOP-62 NSCLC 105% | NCI-H460 lung 109% | HOP-92 NSCLC 74.8% | NCI-H522 lung 82.6% | A549/ATCC NSCLC 92.5% | 786-0 renal 90.3% | COLO 205 colon 112%

CC1(C)CC(=O)CC2(C1)N=C(N)Nc1nc3ccccc3n12 (stereo not given)
inactive: NCI-H23 lung 101% | NCI-H226 lung 95.6% | NCI-H322M lung 117% | HOP-62 NSCLC 119% | NCI-H460 lung 111% | HOP-92 NSCLC 87.3% | NCI-H522 lung 69.6% | A549/ATCC NSCLC 97.9% | 786-0 renal 107% | COLO 205 colon 102%

CCOC(=O)c1c(-c2ccc(Cl)cc2)c(C#N)c(=O)n(-c2ccccc2CC)c1N
inactive: NCI-H23 lung 76.9% | NCI-H226 lung 85.4% | NCI-H322M lung 78.7% | HOP-62 NSCLC 97.5% | NCI-H460 lung 82.3% | HOP-92 NSCLC 65.9% | NCI-H522 lung 92% | A549/ATCC NSCLC 85% | 786-0 renal 93.4% | COLO 205 colon 111%

COc1ccc(NC(=O)CSc2nc(C)c(C(C)=O)n2-c2ccc([N+](=O)[O-])cc2)cc1
inactive: NCI-H23 lung 88.2% | NCI-H226 lung 89% | NCI-H322M lung 92.7% | HOP-62 NSCLC 95.7% | NCI-H460 lung 103% | HOP-92 NSCLC 112% | NCI-H522 lung 88.9% | A549/ATCC NSCLC 90.6% | 786-0 renal 83.9% | COLO 205 colon 102%

O=C1CCc2c(sc3[nH]c(=S)n(-c4ccc(OC(F)(F)F)cc4)c(=O)c23)C1
active: NCI-H460 lung 2.8% | HOP-92 NSCLC -10.3% | NCI-H522 lung 7.42%
inactive: NCI-H23 lung 14.1% | NCI-H226 lung 72.4% | NCI-H322M lung 90.5% | HOP-62 NSCLC 53.1% | A549/ATCC NSCLC 77.1% | 786-0 renal 99.8% | COLO 205 colon 99.2%

CCCCN(CCCC)CC(C)(C)C(O)c1ccc(OC)c2ccccc12 (stereo not given)
active: NCI-H23 lung -1.81% | HOP-92 NSCLC -9.57% | NCI-H522 lung 4.57%
inactive: NCI-H226 lung 51.7% | NCI-H322M lung 44.9% | HOP-62 NSCLC 73.7% | NCI-H460 lung 39.1% | A549/ATCC NSCLC 63.5% | 786-0 renal 58.4% | COLO 205 colon 71%

CCc1ccccc1NC(=O)/C(C#N)=C/c1ccc(OC)cc1
inactive: NCI-H23 lung 98.2% | NCI-H226 lung 97.5% | NCI-H322M lung 87.8% | HOP-62 NSCLC 96% | NCI-H460 lung 104% | HOP-92 NSCLC 86.9% | NCI-H522 lung 91.4% | A549/ATCC NSCLC 94% | 786-0 renal 107% | COLO 205 colon 119%

COC(=O)[C@]12CC[C@@H](C)[C@H](C)[C@@H]1C1=CC[C@@H]3[C@@]4(C)C(C=O)=C[C@@](C)(COS(C)(=O)=O)C4[C@H](O)C[C@@]3(C)[C@]1(C)CC2 (stereo not given in full)
active: NCI-H23 lung -50.1% | NCI-H226 lung -67.2% | NCI-H322M lung -1.44% | HOP-62 NSCLC -63.6% | NCI-H460 lung -58.2% | HOP-92 NSCLC -74.3% | NCI-H522 lung -82.6% | A549/ATCC NSCLC -67.1% | 786-0 renal -91.5% | COLO 205 colon -70.8%

COc1cc(/C=N/Nc2ncc(-c3cc4cc5c(cc4o3)OCO5)s2)cc(OC)c1OC
inactive: NCI-H23 lung 53% | NCI-H226 lung 76.9% | NCI-H322M lung 103% | HOP-62 NSCLC 81% | NCI-H460 lung 56.7% | HOP-92 NSCLC 85.3% | NCI-H522 lung 40% | A549/ATCC NSCLC 37.6% | 786-0 renal 84.5% | COLO 205 colon 46.4%

Cc1cc(NCc2cc(Nc3ccnc4cc(Cl)ccc34)ccc2F)nc(N2CCCC2)n1
inactive: NCI-H23 lung 32.9% | NCI-H226 lung 65.8% | NCI-H322M lung 30.6% | HOP-92 NSCLC 41.3%
active: HOP-62 NSCLC -13.3% | NCI-H460 lung -51.7% | NCI-H522 lung -40.3% | A549/ATCC NSCLC 8.66% | 786-0 renal -83.9% | COLO 205 colon -78.4%

CCCCCCCCn1ccc2cc(NC(=O)Cn3cc(CN4CCCC4)nn3)ccc21
inactive: NCI-H23 lung 87.3% | NCI-H226 lung 95.5% | NCI-H322M lung 49.5% | HOP-62 NSCLC 74% | HOP-92 NSCLC 28% | NCI-H522 lung 52.3% | A549/ATCC NSCLC 40.2% | 786-0 renal 16.8%
active: NCI-H460 lung -64.5% | COLO 205 colon -81.4%

CN(Cc1cnc2nc(N)nc(N)c2n1)c1ccc(C(=O)N[C@@H](CCc2nn[nH]n2)c2nn[nH]n2)cc1
inactive: NCI-H23 lung 40.8% | NCI-H226 lung 85.4% | NCI-H322M lung 66% | HOP-62 NSCLC 32.7% | NCI-H460 lung 19.4% | HOP-92 NSCLC 93.2% | NCI-H522 lung 40.9% | A549/ATCC NSCLC 22.9% | 786-0 renal 26.8% | COLO 205 colon 49.3%

Cc1cc(C)c2c(-c3nnc(N)s3)cc(=O)oc2c1
inactive: NCI-H23 lung 96.3% | NCI-H226 lung 100% | NCI-H322M lung 99% | HOP-62 NSCLC 111% | NCI-H460 lung 103% | HOP-92 NSCLC 115% | NCI-H522 lung 101% | A549/ATCC NSCLC 104% | 786-0 renal 99.4% | COLO 205 colon 116%

COc1cc(-c2nc(N3CCN(C)CC3)c3ccccc3n2)cc(OC)c1OC
active: NCI-H522 lung 8.58%
inactive: NCI-H23 lung 74.4% | NCI-H226 lung 66.2% | NCI-H322M lung 84.4% | HOP-62 NSCLC 47.3% | NCI-H460 lung 84.5% | HOP-92 NSCLC 44.3% | A549/ATCC NSCLC 72.5% | 786-0 renal 47.5% | COLO 205 colon 81.5%

CCCCCCCOc1c(OC)cc(C2CC(=O)Nc3c2c(C)nn3-c2nc3ccccc3[nH]2)cc1OC (stereo not given)
active: NCI-H23 lung -2.79% | NCI-H226 lung -38.7% | NCI-H322M lung 2.06% | HOP-62 NSCLC -22.6% | NCI-H460 lung -26.8% | HOP-92 NSCLC -8.34% | NCI-H522 lung -40.7% | A549/ATCC NSCLC 1.6% | 786-0 renal 4.68% | COLO 205 colon 3.24%

S=C(Cc1ccc2c(c1)CCCC2)N1CCOCC1
inactive: NCI-H23 lung 98.4% | NCI-H226 lung 110% | NCI-H322M lung 94.8% | HOP-62 NSCLC 89.8% | NCI-H460 lung 107% | HOP-92 NSCLC 121% | NCI-H522 lung 81.3% | A549/ATCC NSCLC 93.2% | 786-0 renal 101% | COLO 205 colon 106%

CC(CN1CCCCC1)C(=O)c1ccccc1 (stereo not given)
inactive: NCI-H23 lung 101% | NCI-H226 lung 103% | NCI-H322M lung 102% | HOP-62 NSCLC 103% | NCI-H460 lung 105% | HOP-92 NSCLC 79% | A549/ATCC NSCLC 98% | 786-0 renal 105% | COLO 205 colon 108%
active: NCI-H522 lung -57.1%

Cc1cc(C(=O)c2ccccc2)c(C)c2c1[nH]c1ccc(Cl)cc12
active: NCI-H460 lung 5.49% | COLO 205 colon -24.8%
inactive: NCI-H23 lung 24.6% | NCI-H226 lung 50.6% | NCI-H322M lung 42% | HOP-62 NSCLC 34.3% | HOP-92 NSCLC 54.8% | NCI-H522 lung 20.8% | A549/ATCC NSCLC 19.6% | 786-0 renal 24.4%

Cc1c(C(=O)OC(=NC2CCCCC2)NC2CCCCC2)sc2c1c(=O)nc1c(C#N)n[nH]n12
inactive: NCI-H23 lung 97.3% | NCI-H226 lung 131% | NCI-H322M lung 115% | HOP-62 NSCLC 89.5% | NCI-H460 lung 112% | NCI-H522 lung 89.2% | A549/ATCC NSCLC 108% | 786-0 renal 92% | COLO 205 colon 120%
active: HOP-92 NSCLC -16.8%

CN(C)CCC=C1c2ccccc2C(C)(C)c2ccccc21
inactive: NCI-H23 lung 65.8% | NCI-H226 lung 122% | NCI-H322M lung 99.1% | HOP-62 NSCLC 64.5% | NCI-H460 lung 85.6% | HOP-92 NSCLC 36.7% | NCI-H522 lung 76.5% | A549/ATCC NSCLC 88.9% | 786-0 renal 67.4% | COLO 205 colon 68.7%

CC(C)C(NC(=O)C1(NC(=O)OCc2ccccc2)CCCC1)C(=O)O (stereo not given)
inactive: NCI-H23 lung 99.6% | NCI-H226 lung 104% | NCI-H322M lung 106% | HOP-62 NSCLC 119% | NCI-H460 lung 100% | HOP-92 NSCLC 92% | NCI-H522 lung 88.9% | A549/ATCC NSCLC 106% | 786-0 renal 104% | COLO 205 colon 107%

NC(=O)c1ccc[n+]([C@@H]2O[C@H](COP(=O)([O-])OP(=O)(O)OC[C@H]3O[C@@H](n4cnc5c(N)ncnc54)[C@H](O)[C@@H]3O)[C@@H](O)[C@H]2O)c1
inactive: NCI-H23 lung 103% | NCI-H226 lung 117% | NCI-H322M lung 113% | HOP-62 NSCLC 108% | NCI-H460 lung 104% | HOP-92 NSCLC 111% | NCI-H522 lung 105% | A549/ATCC NSCLC 105% | 786-0 renal 103% | COLO 205 colon 113%

Cc1cc(NCc2cc(Nc3ccnc4cc(Cl)ccc34)ccc2F)nc(N2CCOCC2)n1
active: HOP-62 NSCLC -9.53% | 786-0 renal 1.21%
inactive: NCI-H23 lung 43.8% | NCI-H226 lung 61.2% | NCI-H322M lung 71.3% | NCI-H460 lung 39.8% | HOP-92 NSCLC 42.5% | NCI-H522 lung 21.8% | A549/ATCC NSCLC 59.4% | COLO 205 colon 35.5%

COc1c(CCC[P+](c2ccccc2)(c2ccccc2)c2ccccc2)cc2c(c1OC)OCO2
active: NCI-H23 lung 2.87% | NCI-H460 lung 5.26% | HOP-92 NSCLC -4.16% | NCI-H522 lung -11.8% | COLO 205 colon -55.6%
inactive: NCI-H226 lung 27% | NCI-H322M lung 45.4% | HOP-62 NSCLC 15.1% | A549/ATCC NSCLC 40% | 786-0 renal 21.8%

Cc1cc(C)c(-c2c(C)cc(C)cc2CBr)c(CBr)c1
inactive: NCI-H23 lung 85.8% | NCI-H226 lung 100% | NCI-H322M lung 102% | HOP-62 NSCLC 84.6% | NCI-H460 lung 77.2% | HOP-92 NSCLC 106% | NCI-H522 lung 66.4% | A549/ATCC NSCLC 68.6% | 786-0 renal 95.8% | COLO 205 colon 78.6%

O=C1/C(=C\c2c[nH]c3ccccc23)c2ccccc2N1c1c(Cl)cccc1Cl
inactive: NCI-H226 lung 14.7% | NCI-H322M lung 18.8% | HOP-62 NSCLC 19.6%
active: NCI-H23 lung -80.1% | NCI-H460 lung -89.5% | HOP-92 NSCLC -13.7% | NCI-H522 lung -57.9% | A549/ATCC NSCLC 0.113% | 786-0 renal -37.7% | COLO 205 colon -100%

CCN(CC)CCCCCCNc1cc(OC)c(Cl)c2cccnc12
inactive: NCI-H23 lung 76.9% | NCI-H226 lung 78.7% | NCI-H322M lung 92.7% | HOP-62 NSCLC 69.1% | NCI-H460 lung 83.9% | HOP-92 NSCLC 58.8% | NCI-H522 lung 81.1% | A549/ATCC NSCLC 96.7% | 786-0 renal 73.9% | COLO 205 colon 55.1%
